Assay outcomes as filed in PubChem.
Most compounds without a hit are left out; they make up all but 4.1% or so of the library.
DAX1 inh-1: inhibitors of DAX1 repression of SF-1 activated StAR promoter; HEK293T StAR-luciferase reporter, SF-1/DAX-1 repression relief; inhibition, % at 6.8 µM; 1.1% of 370,000 active; AID 652010;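 active = inhibition above the mean over all tested compounds plus 3 SD, cut at about 3.6% in these data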;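 note: 0% = DAX-1 cells with DMSO and 100% = cells lacking DAX-1 with DMSO; higher inhibition means more luminescence from relief of DAX-1 repression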
DAX1 inh-2: inhibits human nuclear receptor DAX1. P51843. HEK293 Gal4-DAX1 luciferase reporter, luminescence. inhibition, % at 6.75 µM. 0.99% of 340,000 active. AID 504766;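 active = inhibition above the mean over all tested compounds plus 3 SD, cut at about 4.2% in these data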;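 note: 0% = DAX1-transfected cells with DMSO and 100% = empty-vector control cells with DMSO; inhibition shows as a rise in luminescence from relieved DAX1 repression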
Target sequence (P51843 207-470 limits assumed): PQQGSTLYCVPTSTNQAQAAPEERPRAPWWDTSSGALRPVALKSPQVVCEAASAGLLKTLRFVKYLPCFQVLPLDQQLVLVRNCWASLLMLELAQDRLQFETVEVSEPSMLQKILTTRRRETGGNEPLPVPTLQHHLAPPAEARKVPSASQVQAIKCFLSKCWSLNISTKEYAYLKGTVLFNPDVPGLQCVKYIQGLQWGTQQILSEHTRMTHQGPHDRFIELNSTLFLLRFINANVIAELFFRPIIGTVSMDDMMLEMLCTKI
PolyA inhibitor: yeast polyadenylation inhibition. 0.02% of 300,000 active. S. cerevisiae SKY197-pL101 polyadenylation reporter, beta-gal luminescence; efflux-impaired pdr1/pdr3 knockout yeast; score 100 = 6 SD above DMSO. activity score, % at 12 µM;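 active = lowest replicate activity score at least 50, where 100 means six control SD above control mean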;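 note: yeast exposed to compound for 9 h at 30 °C; higher score means more reporter readthrough which indicates perturbed polyadenylation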
hgDAF12 agonist: agonists of H. glycines DAF-12 nuclear receptor. 1.8% of 370,000 active. HEK293 GAL4-hgDAF12 UAS-luciferase reporter, agonist luminescence; normalized to butyrate control. activation, % at 6.8 µM;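 active = activation above a cutoff set at the mean of all screened compounds plus 3 SD, cut at about 10% in these data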;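 note: 0% = DMSO wells and 100% = sodium butyrate wells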
hcDAF-12 act: activators of H. contortus DAF-12 nuclear receptor; HEK293 hcDAF-12 lit1-tk-luc reporter, luminescence; 0% DMSO, 100% Δ7-dafachronic acid; activation, % at 6.8 µM; 1.4% of 370,000 active; AID 652067;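 active = activation above the mean of all tested compounds plus 3 SD, cut at about 5.5% in these data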;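 note: 100% = response to 3 µM Δ7-dafachronic acid high control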
ssDAF-12 act: activates DAF-12 receptor from parasite S. stercoralis; HEK293 ssDAF-12/GRIP1 lit1-tk-luc reporter, luminescence; % of 3 µM dafachronic acid response; activation, % at 6.8 µM; 1% of 370,000 active; AID 652126;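 active = activation above the mean over all tested compounds plus 3 SD, cut at about 0.9% in these data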;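 note: 0% = DMSO-only wells and 100% = 3 µM delta7-dafachronic acid wells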
Starred values were filed as active, the others as inactive; · = no result given.

SMILES | DAX1 inh-1 | DAX1 inh-2 | PolyA inhibitor | hgDAF12 agonist | hcDAF-12 act | ssDAF-12 act
Clc1ccccc1OCCn1nnc2ccccc21 | 1.4 | 0.8 | -37.6 | 6.5 | 2.1 | -0.8
O=C(CSc1nnc(SCc2ccccc2)s1)N/N=C/c1ccc(C(=O)O)cc1 | 0.6 | 1.7 | 3.2 | -1.8 | -1.1 | -2.0
CCc1ccc(Nc2nnc(SCC(=O)N(C)C3CCS(=O)(=O)C3)s2)cc1 (stereo not drawn) | 1.5 | 1.3 | -7.1 | 12.2* | 1.5 | 0.2
COc1ccc(-c2nnn(Cc3ccccc3F)n2)cc1 | 0.4 | 3.4 | 22.7 | 12.5* | 1.6 | 0.1
Nc1ccc(C(=O)OCCc2ccccc2)cc1 | 1.0 | 5.1* | -4.6 | 12.8* | 1.9 | 0.0
CC(C)n1c(O)c(N=NC(=O)C2COc3ccccc3O2)c2ccccc21 (stereo not drawn) | -0.1 | -0.5 | 1.6 | -1.7 | 3.1 | 1.1*
COc1cccc(/C=C2\CC3(OC(=O)c4ccc(F)cc4)CCCN2C3)c1 (stereo not drawn) | 0.9 | · | · | -0.5 | 1.1 | -1.1
O=C1OC(Cc2ccccn2)C(O)=C1C1=NCCCN1 (stereo not drawn) | 1.2 | -0.8 | 21.1 | 2.9 | 0.2 | -0.1
CCCCn1c(N)c(N(CC)C(=O)C(c2ccccc2)c2ccccc2)c(=O)[nH]c1=O | 0.8 | 4.9* | 5.5 | -3.9 | 0.9 | -1.4
NC(=O)CCn1ccc2ccccc21 | -1.0 | 1.6 | -2.5 | 1.4 | 1.1 | -1.6
COC(=O)C(Cc1c[nH]c2ccccc12)NC(C)=O (stereo not drawn) | 0.1 | 1.1 | 2.4 | 3.8 | 0.3 | -0.3
c1ccc(CSc2ncnc3c2oc2ccccc23)cc1 | -0.3 | 0.2 | -29.0 | 1.1 | -1.3 | -1.2
O=C(CSc1nc2ccccc2o1)NN=C/C=C/c1ccccc1 | 1.9 | · | · | 6.3 | 0.5 | 0.2
c1ccc(Cc2cc(-c3ccccc3)on2)cc1 | 0.4 | 5.5* | -29.8 | 9.8 | 1.1 | -0.6
Fc1ccc(-c2nc3c4ccccc4ccn3c2Cc2cccc(F)c2)cc1 | -0.4 | · | · | 6.7 | 5.6* | 0.1
S=c1[nH]cnc2sc(Nc3ccccc3)nc12 | 0.2 | 0.7 | 4.5 | 4.9 | 5.8* | 0.2
Cc1c(C(=O)NNC(=O)c2ccccc2O)oc2ccccc12 | 2.2 | -0.8 | · | 6.8 | 5.8* | 0.6
COc1ccc(/C=N\NC(=O)Cc2cccs2)c(OC)c1OC | 0.3 | · | · | 7.3 | -0.4 | -1.1
CC(=O)O[C@@H]1C=C[C@@H](C#Cc2ccc(C(C)(C)C)cc2)O[C@@H]1COC(=O)Nc1ccccc1 | -1.9 | · | · | 0.5 | -2.7 | -1.7
COC(=O)[C@H](CC(C)C)N(CCc1cn(Cc2ccccc2)nn1)S(=O)(=O)c1ccccc1Br | -1.0 | · | · | -3.2 | -2.4 | -0.7
COc1cc(C=C2C(=O)c3ccccc3C2=O)cc(OC)c1 | -0.3 | 4.7* | -1.1 | 3.6 | 4.0 | -0.4
O=C(c1ccc(Cl)cc1)N1CCC(Oc2cccnc2)CC1 | -0.2 | · | · | 3.0 | 0.0 | -1.5
O=C(CCn1nnc(-c2cccs2)n1)N1CCCCC1 | 1.6 | · | · | 4.6 | -1.0 | -0.6
CN1CCN(NC(=O)c2ccc(S(=O)(=O)N3CC4(C)CC3CC(C)(C)C4)cc2)CC1 (stereo not drawn) | 0.2 | -0.8 | 2.1 | 0.2 | -1.9 | -1.1
C=CCNC(=O)C1CCN(c2cncnc2)CC1 | -0.1 | · | · | -0.1 | -0.4 | -0.9
SMILES | DAX1 inh-1 | DAX1 inh-2 | PolyA inhibitor | hgDAF12 agonist | hcDAF-12 act | ssDAF-12 act
O=C(NNC(=O)C1CC2CCC1C2)c1sc2ccccc2c1Cl (stereo not drawn) | 1.5 | 0.9 | -25.6 | 12.9* | 2.4 | 0.3
NC(=O)C1(N2CCCCC2)CCN(S(=O)(=O)c2ccc(Cl)s2)CC1 | 0.4 | -0.1 | 18.4 | 2.7 | 1.6 | -1.3
COCCNC(=O)c1c(N)[nH]c(C(=O)c2ccc(Br)cc2)c1-c1c(OC)ccc2ccccc12 | · | · | · | 1.9 | -2.3 | -1.0
CC(OC(=O)COc1ccc(C#N)cc1)C(=O)c1ccccc1 (stereo not drawn) | 1.0 | 0.6 | · | 0.8 | -1.1 | -1.5
CCN1CCN(c2ccc(NC(=O)c3cccc(F)c3)cc2Cl)CC1 | 3.5 | 0.4 | 12.2 | 12.7* | 1.1 | -0.5
Cc1csc2ncc(C(=O)Nc3ccccc3F)c(=O)n12 | 0.7 | 1.4 | -6.1 | 6.0 | 6.2* | 0.3
Nc1c(C(=O)OCC(=O)NCc2ccccc2)[nH]c(=O)[nH]c1=O | 0.6 | 7.9* | 11.5 | 0.1 | -3.1 | -2.0
